# DT40 TDP1 CPT: DT40-hTDP1 cell growth loss with CPT; 420,000 tested, 12% active; AID 686979; chicken DT40 Tdp1-/-;hTDP1 cells + 20 nM CPT, ATP luminescence, 48 h; Potency, µM (highest dose often 46.2 µM), for the others: top-dose activity change, negative = growth inhibition, hits mostly inhibitors; note: potency is the fitted concentration of half-maximal effect; nearly all actives have a fitted effect of over 55% in size
#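 Chicken DT40 Tdp1-/- cells complemented with human TDP1, 400 cells/well, exposed to compounds plus 20 nM camptothecin for at least 48 h at 37 C; viability read as ATP content by CellTiter-Glo luminescence.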
# Six1-Eya2 blk: inhibitors of human Six1/Eya2 interaction | AlphaScreen GST-Six1/His-Eya2 binding, biochemical; active compounds read low | activity change, % (concentration not given with the values) | 360,000 tested, 0.56% active | Q15475+O00167; in the data active = activity change below about -65%; inconclusive = mostly about -30% to -63%
#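 AlphaScreen with GST-Six1 and His-Eya2 (5X mix: 250 nM and 500 nM), glutathione donor and nickel acceptor beads; buffer 50 mM Tris pH 8.0, 300 mM NaCl, 1 mM TCEP; 1 h at 37 C in the dark.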
# IL1B secr inh: inhibitors of inflammasome signaling (IL-1 beta secretion). THP-1 LPS/ATP IL-1B secretion, AlphaLISA, 16 h; active compounds read low. 360,000 tested, 4.7% active. activity change, % at 57.5 µM; in the data active = activity change below about -50%; inconclusive = mostly about -30% to -49%
#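 THP-1 cells pretreated 1 hr with compounds (up to 57.5 uM final), then stimulated with LPS (250 ng/mL final) plus ATP (1.25 mM final); secreted IL-1B measured by AlphaLISA after 16 hr, decreased signal indicating inhibition.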
# TDP1 inh: TDP1 (human) enzyme inhibition; Q9NUW8; recombinant TDP1, AlphaScreen DNA substrate cleavage; Potency, µM (top dose mostly 130 µM), for inactives: top-dose activity change, negative = inhibition, most hits filed as inhibitors; 350,000 tested, 0.28% active; AID 485290; note: potency is the fitted concentration of half-maximal effect; nearly all actives have a fitted effect of over 40% in size
# Target sequence (Q9NUW8 whole entry, looked up): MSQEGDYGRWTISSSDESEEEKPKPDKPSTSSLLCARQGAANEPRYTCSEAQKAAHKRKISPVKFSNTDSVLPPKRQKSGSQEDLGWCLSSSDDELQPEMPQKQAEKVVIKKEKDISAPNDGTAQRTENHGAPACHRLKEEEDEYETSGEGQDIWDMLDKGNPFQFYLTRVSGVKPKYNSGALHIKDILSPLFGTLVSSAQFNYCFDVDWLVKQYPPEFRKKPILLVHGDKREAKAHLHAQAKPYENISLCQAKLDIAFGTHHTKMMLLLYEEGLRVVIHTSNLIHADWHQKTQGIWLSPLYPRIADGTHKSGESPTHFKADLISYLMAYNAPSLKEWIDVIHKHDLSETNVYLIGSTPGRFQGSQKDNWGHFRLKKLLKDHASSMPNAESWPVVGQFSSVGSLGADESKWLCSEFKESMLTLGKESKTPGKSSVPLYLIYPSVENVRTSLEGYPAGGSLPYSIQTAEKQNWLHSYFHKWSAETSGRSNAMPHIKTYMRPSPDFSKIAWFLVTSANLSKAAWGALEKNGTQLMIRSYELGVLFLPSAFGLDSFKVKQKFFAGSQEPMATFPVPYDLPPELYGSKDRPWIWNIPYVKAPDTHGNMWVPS
#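 Compounds were preincubated with Tdp1 (1 nM final) for 15 min at room temperature before substrate (15 nM final) started a 5 min reaction; beads (10 ug/ml final) were then added for 10 min before AlphaScreen detection.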
# CtBP-E1A inh: CtBP/E1A binding inhibition; AlphaScreen GST-E1A/His-CtBP binding, 1536-well; active compounds read low; activity change, % (concentration not given with the values); AID 651724; 340,000 tested, 0.49% active; in the data active = activity change below about -65%; inconclusive = mostly about -30% to -63%
#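 Steps: dispense buffer (Tris pH 8.0, NaCl 300 mM, TCEP 1 mM, BSA, Tween 20); add 5X protein mix (GST-E1A, His-CtBP, 125 nM each); pin 23 nL compound; 2 h at 37 °C, dark; add 5X beads (50 ug/mL); 1 h; read.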
# TDP1 cell noCPT: qHTS for Inhibitors of human tyrosyl-DNA phosphodiesterase 1 (TDP1): qHTS in cells in absence of CPT; DT40 Tdp1-/- hTDP1 cells, no CPT, ATP luminescence, 48 h; Potency, µM (doses to about 46.2 µM), inactives show at the highest dose activity change, negative = growth inhibition, usual class: inhibitors; 420,000 tested, 15% active; note: potency is the fitted concentration of half-maximal effect; nearly all actives have a fitted effect of over 55% in size
#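 DT40 Tdp1-/-;hTDP1 cells, no CPT (DMSO vehicle only), 400 cells/well; compounds pin-transferred; ≥48 hr, 37 °C; CellTiter-Glo 30 min RT dark, luminescence read.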
# * = called active by the depositor; ? = inconclusive; . = not tested or not shown. Shown are actives, neighbours in structure and some others; about 18% of the full set was active somewhere. Unless noted, calls come from the whole dose curve; as a rule, active = well fitted curve in the direction sought with a large enough effect; inconclusive = small, poorly fitted or top-dose-only effect, or another doubt; inactive = no such curve, though single readings can be large; an effect the other way counts as inactive or inconclusive. % is set by controls: 0 for no effect and ±100 for the full control effect.
SMILES,DT40 TDP1 CPT,Six1-Eya2 blk,IL1B secr inh,TDP1 inh,CtBP-E1A inh,TDP1 cell noCPT
O=C(CN1C(=O)NC2(CCCCC2)C1=O)Nc1ccc2c(c1)CCC2,-23.1%,6.4,7.3,5.7%,.,-14.0%
O=C(Cn1ccc2ccccc2c1=O)NCCC(=O)Nc1ccc2c(c1)OCCO2,-10.7%,-2.5,?,3.9%,5.4,4.8%
CCC1CCCCN1S(=O)(=O)c1ccc(C(=O)N(CCCN(C)C)c2nc3cc4c(cc3s2)OCO4)cc1 (stereo unspecified),16.4µM*,-27.8,-80.3*,10.5%,?,?
Cc1cc(NCc2ccccn2)n2ncc(-c3ccc(Cl)cc3)c2n1,0.581µM*,21.3,-2.8,8.2%,18.2,0.82µM*
COCCN1C(=O)N[C@@H](c2ccc(Br)cc2)C(C(=O)OC)=C1C,.,.,.,4.4%,.,.
COc1ccc(NC(=O)/C=C\C(=O)N(c2ccc(C(C)C)cc2)C(C(=O)NCc2ccco2)c2ccc(F)cc2)cc1 (stereo unspecified),18.4µM*,.,.,10.4%,.,?
COc1ccccc1NC(=O)Cn1c(=O)n(-c2cccc(C(C)=O)c2)c(=O)c2c3c(sc21)CN(C(C)=O)CC3,3.1%,.,.,3.9%,.,2.6%
CCOC(=O)c1cc2ccccc2n1C1CCN(C)CC1,?,-1.7,-11.2,.,-7.3,25.9µM*
CC(=O)c1cccc(-c2ccnc3c2CC(C(=O)NCc2ccc(F)c(F)c2)O3)c1 (stereo unspecified),4.11µM*,-2.4,60.9,.,1.9,4.11µM*
COc1cccc(N2CC(O)Cn3c2nc2c3c(=O)[nH]c(=O)n2C)c1 (stereo unspecified),-17.5%,10.6,6.1,4.7%,-14.5,-2.1%
C#CCCC/C(=C\C(=O)N(C)[C@H](C(=O)N(C)[C@H](C(=O)N(C)[C@H](C(=O)N(C)[C@H](C(N)=O)C(C)C)C(C)C)C(C)C)C(C)C)OC,20.6µM*,3.7,-18.8,-0.2%,2.1,18.4µM*
Cc1ccc2nc(N(CCCN(C)C)C(=O)c3ccc(S(=O)(=O)N4CCCCCC4)cc3)sc2c1,?,?,.,8.4%,?,?
CC(=O)N1CCC2(CC1)CN(Cc1cc(C(F)(F)F)cc(C(F)(F)F)c1)C2,-0.3%,.,.,.,.,-15.6%
Cc1cc(C)n2c(Nc3ccc4c(c3)OCCO4)c(CCc3ccccc3)nc2n1,8.2µM*,-25.8,9.7,.,-0.4,5.8µM*
CCc1ccc(OCC(=O)NNC(=O)c2ccc(-n3cncn3)c([N+](=O)[O-])c2)cc1,-24.8%,-10.6,-2.6,.,-4.1,?
Cc1ccc(-c2csc3ncnc(Sc4nnnn4C4CC4)c23)cc1,10µM*,.,.,.,.,11.2µM*
CC1CCN(S(=O)(=O)c2ccc3c(c2)N(CC(=O)NC(C)c2ccccc2)C(=O)CO3)CC1 (stereo unspecified),.,.,.,3.8%,.,.
C=CCn1c(O)c(N=NC(=O)c2cccnc2)c2cc(Br)ccc21,-25.3%,-8.8,19.3,8.9%,-3.5,-25.0%
O=C(c1ccccc1)N1N=C(c2ccco2)CC1c1cccs1 (stereo unspecified),?,-1.3,-14.4,.,-2.8,20.6µM*
CCOC(=O)C1CCN(Cc2cc(=O)oc3cc(C)c(Cl)cc23)CC1,?,0.3,9.8,.,4.8,23.1µM*
Cc1ccccc1CNC(=O)CCSCc1cnn(-c2ccccc2)c1-n1cccc1,?,.,.,5.7%,.,16.4µM*
COC(=O)c1c(-c2ccc(Br)cc2)noc1N,-15.8%,1.7,-19.6,6.6%,3.5,-20.3%
CCOP(=O)(c1ccccc1)c1nc(-c2ccccc2C)oc1N1CCCCC1 (stereo unspecified),13µM*,-9.2,?,9.5%,-3.0,13µM*
CCn1c(SCC(=O)Nc2ccc(OC)cc2)nc2nc3c(cc2c1=O)CCCC3,?,-16.5,-82.5*,2.8%,-4.1,23.1µM*
CC(C)c1ccc(NC(=O)C2CCN(C(=O)c3ccc(F)cc3)CC2)cc1,?,.,.,.,.,8.2µM*
SMILES,DT40 TDP1 CPT,Six1-Eya2 blk,IL1B secr inh,TDP1 inh,CtBP-E1A inh,TDP1 cell noCPT
CCOC(=O)c1c(NC(=O)COc2ccc(OC)cc2)sc(C(=O)N(CC)CC)c1C,?,.,.,-0.6%,.,7.31µM*
CCCN(Cc1cccs1)C(=O)Nc1cc(C)cc(C)c1,25.9µM*,.,.,-2.9%,.,?
CCCc1ccc(C2Sc3ccccc3NC3=C2C(=O)c2ccccc23)cc1 (stereo unspecified),?,.,.,.,.,14.6µM*
CCc1ccccc1NC(=O)Cn1nc(C(F)(F)F)c2c1CCC2,7.6%,10.8,-16.1,-1.1%,-1.2,?
Cc1occc1C(=O)N/N=C/c1ccc(N(C)C)cc1,-0.5%,-3.0,-16.7,1.2%,-4.6,-23.6%
Cc1ccc(NS(=O)(=O)c2ccc(C(=O)N3CCCC(C(F)(F)F)C3)cc2)cc1 (stereo unspecified),?,-0.2,16.9,.,2.6,?
N#CCc1nc(C(c2ccccc2)c2ccccc2)no1,10.7%,16.3,?,3.5%,-19.0,0.8%
NC1=NC(=O)/C(=C/c2cn(CCC(=O)O)nc2-c2ccc(Cl)cc2)S1,-16.7%,-20.1,0.0,0.0%,3.4,-21.7%
CCCn1c(=O)c2sccc2n2c(CCCC(=O)N3CCN(c4ccccc4)CC3)nnc12,?,.,.,-5.1%,.,16.4µM*
Cc1ccc(Cl)cc1N(C)C(=O)c1cn(C2CCCCC2)c(=O)c2c1c1ccccc1n2C,?,.,.,5.0%,.,?
Cc1nc2ccccn2c1C(=O)NC1CCCc2ccccc21 (stereo unspecified),7.31µM*,5.7,55.0,-7.2%,.,7.31µM*
O=C(NCCn1cc(SCc2ccccc2F)c2ccccc21)c1c(F)cccc1F,?,-5.1,?,6.6%,1.9,23.1µM*
CCc1ccc(NC(=O)C2CCCN2C(=O)NC2CCCCC2)cc1 (stereo unspecified),6.6%,0.2,9.2,.,0.0,16.2%
CSCCC(NS(=O)(=O)c1ccc(C)cc1)C(=O)NC1CCCCC1 (stereo unspecified),-8.6%,0.7,26.3,4.7%,-0.1,-7.2%
COc1cc(N2CCCC2)c(OC)cc1/C=C(/C#N)c1cccc(F)c1,?,-72.0*,-7.3,12.9%,?,?
CCCCNc1ccc(C(CC(N)=O)NC(=O)c2cc(C)cc(C)c2)cc1[N+](=O)[O-] (stereo unspecified),0.6%,10.2,43.0,.,0.4,-8.8%
C[C@H]1COC(=O)[C@H](Cc2ccc(F)cc2)C/C=C\C[C@@H](CC(=O)NCCO)C(=O)N1,-21.8%,0.0,8.2,1.0%,.,-28.8%
CC(Sc1nnnn1C)C(=O)NC1CCCc2ccccc21 (stereo unspecified),9.0%,1.7,11.3,3.1%,2.2,6.9%

# High-throughput results: PubChem BioAssay, National Center for Advancing Translational Sciences (NCATS)
